Records with an inconclusive call do not appear. Active and inactive are the calls of the source. Calls follow the shape of the dose curve; as a rule, active = well fitted curve in the direction sought with a large enough effect; inconclusive = small, poorly fitted or top-dose-only effect, or another doubt; inactive = no such curve, though single readings can be large; an effect the other way counts as inactive or inconclusive.
Experiments:
[1] = molecular target: Calcium and integrin-binding protein 1 (Homo sapiens) (UniProt Q99828); assay: Primary qHTS for Identification of Calcium Integrin Binding Protein 1 (CIB1) Competitor (AID 1508620);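 also: GST tagged CIB1 binding a fluorescein labelled alphaIIb integrin peptide tracer; top concentration of the series differs between compounds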
Summary of the method: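 Fluorescence polarization competition: CIB1-GST (1 uM final) preincubated with compound 15 min at room temperature, then FITC-labeled alphaIIb peptide (100 nM final) added for another 15 min. Polarization read at Ex 480/Em 540.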

[2] = Primary qHTS for inhibitors of nuclear receptor binding SET domain protein 2 (NSD2) in an isogenic RCH-ACV NSD2 p.E1099K mutant (9B) (AID 1645876); also: nearly all actives have a fitted effect of over 70% in size
[3] = Primary qHTS for inhibitors of nuclear receptor binding SET domain protein 2 (NSD2) in an RCH-ACV wild type WT cells (2C) (AID 1645877); also: nearly all actives have a fitted effect of over 70% in size
% is scaled to controls: 0 for no effect and ±100 for the full control effect.

Calcium and integrin-binding protein 1 (Homo sapiens), sequence (Q99828 whole entry, looked up): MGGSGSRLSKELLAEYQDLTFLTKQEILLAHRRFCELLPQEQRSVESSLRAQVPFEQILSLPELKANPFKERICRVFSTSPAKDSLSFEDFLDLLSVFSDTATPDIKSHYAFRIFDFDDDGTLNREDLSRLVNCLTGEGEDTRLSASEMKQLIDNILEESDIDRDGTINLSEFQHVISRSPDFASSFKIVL

COC(=O)C1=CO[C@@H](O[C@@H]2O[C@H](CO)[C@@H](O)[C@H](O)[C@H]2O)/C(=C\CO)[C@@H]1CC(=O)OCCc1ccc(O)cc1
inactive: Potency [1] | Potency [2] | Potency [3]

CC1=C(CC/C(C)=C/C(=O)O)[C@@]2(C)CCCC(C)(C)C2CC1=O (some centres not stated)
inactive: Potency [1] | Potency [2] | Potency [3]

C=C1C(=O)O[C@@H]2CC(C)=C([C@@H](C)CCCOC(C)=O)[C@@H](O)[C@H]12
inactive: Potency [1] | Potency [2] | Potency [3]

CC1=C2C(=O)C=C(CO)C2[C@H]2OC(=O)[C@H](C)[C@@H]2[C@@H](OC(=O)Cc2ccc(O)cc2)C1 (some centres not stated)
inactive: Potency [1] | Potency [2] | Potency [3]

Cc1ccc(-c2c(-c3nn(C)c4ncnc(N5CC[C@H](N6CCCCC6)C5)c34)cnn2C)cc1
inactive: Potency [1] | Potency [2] | Potency [3]

COc1cc(CO)cc(OC)c1O[C@@H]1O[C@H](CO)[C@@H](O)[C@H](O)[C@H]1O
inactive: Potency [1] | Potency [2] | Potency [3]

CC(C)=CCC/C(C)=C/CO[C@@H]1O[C@H](CO[C@@H]2OC[C@](O)(CO)[C@H]2O)[C@@H](O)[C@H](O)[C@H]1O
inactive: Potency [1] | Potency [2] | Potency [3]

C=C1[C@H]2CCC3[C@]4(C)CCC[C@@](C)(C(=O)O)C4CC[C@]3(C2)[C@H]1OC(C)=O (some centres not stated)
inactive: Potency [1] | Potency [2] | Potency [3]

CC(=O)O[C@H]1C[C@@]2(C)[C@@H](CC[C@H]3[C@@]4(C)C=CC(=O)[C@@H](C)[C@@H]4[C@H](OC(C)=O)C(=O)[C@@]32C)/C1=C(\CCC=C(C)C)C(=O)O
inactive: Potency [1] | Potency [2] | Potency [3]

CC(=O)O[C@@H]1C(O)C[C@@]2(C)C(CC[C@@H](C)C23Cc2c(O)cc4c(c2O3)CNC4=O)C1(C)C (some centres not stated)
inactive: Potency [1] | Potency [2] | Potency [3]

CC(=O)c1[nH]cc(CCC(=O)O)c1CC(=O)O
inactive: Potency [1] | Potency [2] | Potency [3]

NC(Cc1c[nH]c2ccc(O)cc12)C(=O)O (configuration not stated)
inactive: Potency [1] | Potency [2] | Potency [3]

COc1cncc(C#Cc2ccccn2)c1
inactive: Potency [1] | Potency [2] | Potency [3]

C/C(=C\CCC1(C)C2CC3C(C2)C31C)C(=O)O (configuration not stated)
inactive: Potency [1] | Potency [2] | Potency [3]

C/C=C1\[C@H](O[C@@H]2O[C@H](CO)[C@@H](O)[C@H](O)[C@H]2O)OC=C(C(=O)O)[C@H]1CC(=O)OCCc1ccc(O)cc1
inactive: Potency [1] | Potency [2] | Potency [3]

CC(O)/C=C/C1(O)C(C)C(O)C(O[C@@H]2O[C@H](CO)[C@@H](O)[C@H](O)[C@H]2O)CC1(C)C (some centres not stated)
inactive: Potency [1] | Potency [2] | Potency [3]

CC1(C)CC2C(O)C3=C(CC(C)(O)C2C1)C(=O)OC3 (configuration not stated)
inactive: Potency [1] | Potency [2] | Potency [3]

COC(=O)C1=CO[C@@H](O[C@@H]2O[C@H](CO)[C@@H](O)[C@H](O)[C@H]2O)[C@H]2[C@@H]1[C@H](O)C[C@]2(C)O
inactive: Potency [1] | Potency [2] | Potency [3]

CC1=C(CCC(C)O[C@@H]2O[C@H](CO)[C@@H](O)[C@H](O)[C@H]2O)C(C)(C)CC(O)C1 (some centres not stated)
inactive: Potency [1] | Potency [2] | Potency [3]

C=C1CCC2C(C)(C(=O)O)CCCC2(C)C1CC/C(C)=C\CO (configuration not stated)
inactive: Potency [1] | Potency [2] | Potency [3]

CC[C@H](C)[C@H](NC(=O)[C@H](Cc1ccc(O)cc1)NC(=O)[C@@H](N)C(C)C)C(=O)N[C@@H](Cc1cnc[nH]1)C(=O)N1CCC[C@H]1C(=O)N[C@@H](Cc1ccccc1)C(=O)O
inactive: activity change, negative = inhibition [1] 2.56% [at 12.4 µM] | outcome [2] inactive [at 4.96 µM] | activity change, negative = cell killing [3] 2.6% [at 4.96 µM]

C[C@@H]1O[C@@H](O[C@H]2[C@H](OC(=O)[C@]34CCC(C)(C)C[C@H]3C3=CCC5[C@@]6(C)CC[C@H](O[C@@H]7O[C@H](CO[C@@H]8OC[C@H](O)[C@H](O)[C@H]8O[C@@H]8OC[C@@H](O)[C@H](O)[C@H]8O)[C@@H](O)[C@H](O)[C@H]7O)C(C)(C)C6CC[C@@]5(C)[C@]3(C)C[C@H]4O)O[C@H](CO)[C@@H](O)[C@@H]2O)[C@H](O[C@@H]2O[C@H](CO)[C@@H](O)[C@H](O)[C@H]2O)[C@H](O)[C@H]1O[C@@H]1OC[C@@H](O)[C@H](O[C@@H]2OC[C@@H](O)[C@H](O)[C@H]2O)[C@H]1O (some centres not stated)
inactive: activity change, negative = inhibition [1] 0.603% [at 12.4 µM] | activity change, negative = viability loss [2] 4.39% [at 4.96 µM] | activity change, negative = cell killing [3] 4.37% [at 4.96 µM]

COc1cc2c(c(O)c1OC/C=C(\C)CC/C=C(/C)CCC=C(C)C)CN(C(CCC(=O)O)C(=O)O)C2=O (configuration not stated)
inactive: Potency [1] | Potency [2] | Potency [3]

CC1(CO)CC(O)C2(C)CCC3(C)C(=CCC4C5(C=O)CCC(OC6OC(C(=O)O)C(O)C(O)C6OC6OC(C(=O)O)C(O)C(O)C6O)C(C)(C)C5CCC43C)C2C1 (configuration not stated)
inactive: Potency [1] | activity change, negative = viability loss [2] -5.71% [at 9.23 µM] | activity change, negative = cell killing [3] -0.213% [at 9.23 µM]

C=C(C)[C@@H]1CC[C@]2(CO)CC[C@]3(C)[C@H](CC[C@@H]4[C@@]5(C)CC[C@H](O)C(C)(C)[C@@H]5CC[C@]43C)[C@@H]12
inactive: Potency [1] | Potency [2] | Potency [3]

CC1=C[C@@H]2[C@H]3[C@@H]4O[C@@](C)(CC[C@H]4O)[C@H]3CC(=O)[C@]23C(=O)N[C@@H](CC(C)C)[C@@H]3[C@@H]1C
inactive: Potency [1] | Potency [2] | Potency [3]

COC(=O)C1(O)C(OC(C)=O)CCC2C3(CC(c4ccoc4)OC3=O)C(C)=CCC21C(=O)OC (configuration not stated)
inactive: Potency [1] | Potency [2] | Potency [3]

CC(C)=CCC[C@](C)(O[C@@H]1O[C@H](CO[C@@H]2O[C@@H](CO)[C@H](O)[C@H]2O[C@@H]2OC[C@@H](O)[C@H](O)[C@H]2O)[C@@H](O)[C@H](O)[C@H]1O)[C@H]1CC[C@]2(C)[C@@H]1[C@H](O)CC1[C@@]3(C)CC[C@H](O[C@@H]4O[C@H](CO)[C@@H](O)[C@H](O)[C@H]4O[C@@H]4O[C@H](CO)[C@@H](O)[C@H](O)[C@H]4O)C(C)(C)C3CC[C@]12C (some centres not stated)
inactive: activity change, negative = inhibition [1] -3.93% [at 12.4 µM] | activity change, negative = viability loss [2] -9.17% [at 9.23 µM] | activity change, negative = cell killing [3] -15.6% [at 9.23 µM]

CC(C)=CCC[C@](C)(O[C@@H]1O[C@H](CO[C@@H]2OC[C@H](O)[C@H](O)[C@H]2O)[C@@H](O)[C@H](O)[C@H]1O)[C@H]1CC[C@]2(C)[C@@H]1[C@H](O)C[C@@H]1[C@@]3(C)CC[C@H](O[C@@H]4O[C@H](CO)[C@@H](O)[C@H](O)[C@H]4O[C@@H]4O[C@H](CO)[C@@H](O)[C@H](O)[C@H]4O)C(C)(C)[C@@H]3CC[C@]12C
inactive: Potency [1] | Potency [2] | Potency [3]

CC(C)=C1CC2C(CCC2(C)O)C(C)(O)CC1=O (configuration not stated)
inactive: Potency [1] | Potency [2] | Potency [3]

CC(C)C1C(OC(=O)/C=C/c2ccccc2)CC2(C)OC2CCC2(C)OC2C1O (configuration not stated)
inactive: Potency [1] | Potency [2] | Potency [3]

C/C=C(/C)C(=O)O[C@@H]1C[C@@H](OC(=O)/C(C)=C\C)[C@@]2(C)C3C(=O)C=C(C)C2C3C1(C)C
inactive: Potency [1] | Potency [2] | Potency [3]

CC1=COC(OC2OC(CO)C(O)C(O)C2O)C2C(CO)CC(OC(=O)/C=C/c3ccc(O)cc3)C12 (configuration not stated)
inactive: Potency [1] | Potency [2] | Potency [3]

C=CC(C)(CC/C=C(\C)C(=O)OC[C@H]1O[C@@H](OC(C)(C=C)CC/C=C(\C)C(=O)O[C@H]2[C@H](O)[C@@H](O)[C@H](OC(C)(C=C)CC/C=C(\C)C(=O)O)O[C@@H]2CO)[C@H](O)[C@@H](O)[C@@H]1O)O[C@@H]1O[C@H](CO)[C@@H](O)[C@H](O)[C@H]1O (some centres not stated)
inactive: Potency [1] | activity change, negative = viability loss [2] -1.17% [at 9.23 µM] | outcome [3] inactive [at 9.23 µM]

CC1=C2C(=O)C=C(CO)C2C2OC(=O)C(CS(=O)(=O)O)C2C(OC(=O)Cc2ccc(O)cc2)C1 (configuration not stated)
inactive: Potency [1] | Potency [2] | Potency [3]

COC(=O)c1c(CC=C(C)C)c(OC2OC(CO)C(O)C(O)C2O)c2ccccc2c1OC1OC(CO)C(O)C(O)C1O (configuration not stated)
inactive: Potency [1] | Potency [2] | Potency [3]

CC1=CC(=O)CC(C)(C)C1/C=C/C(C)OC1OC(COC2OCC(O)C(O)C2O)C(O)C(O)C1O (configuration not stated)
inactive: Potency [1] | Potency [2] | Potency [3]

COc1cc(O)cc(C)c1C(=O)OC1C(CO)OC(n2ccc(=O)[nH]c2=O)C1OC(C)=O (configuration not stated)
inactive: Potency [1] | Potency [2] | Potency [3]

C/C=C(/C)C(=O)OC1CC(C)(C)CC2C3=CCC4C5(C)CCC(OC6OC(C)C(OC7OC(C(=O)O)C(O)C(OC8OC(CO)C(O)C(O)C8OC8OC(CO)C(O)C(O)C8O)C7O)C(O)C6O)C(C)(C)C5CCC4(C)C3(C)C(OC(=O)/C=C/C=C/C=C/CCC)C(OC(C)=O)C12CO (configuration not stated)
inactive: activity change, negative = inhibition [1] 0.802% [at 12.4 µM] | activity change, negative = viability loss [2] -8.21% [at 9.23 µM] | activity change, negative = cell killing [3] -14.8% [at 9.23 µM]

C[C@H]1[C@@H](O)[C@H](O)C2[C@]3(C)C([C@@H](O)[C@H]4OC(=O)[C@@H]1[C@@]24C)[C@](C)(O)C=C[C@H]3O[C@@H]1O[C@H](CO)[C@@H](O)[C@H](O)[C@H]1O (some centres not stated)
inactive: Potency [1] | Potency [2] | Potency [3]

CC(=O)OC[C@]12[C@@H](OC(=O)c3ccoc3)C[C@@H]3[C@@H](OC(C)=O)[C@]1(OC3(C)C)[C@@](C)(O)C[C@H](OC(=O)c1ccoc1)[C@@H]2OC(=O)c1ccoc1
inactive: Potency [1] | Potency [2] | Potency [3]

O=C(/C=C/c1ccc(O)cc1)OCC1OC(O)C(OC2OC(CO)C(O)C(O)C2O)C(O)C1O (configuration not stated)
inactive: Potency [1] | Potency [2] | Potency [3]

CC1=CC(=O)C(=C(C)C)CC2C(C)(O)CCC12O (configuration not stated)
inactive: Potency [1] | Potency [2] | Potency [3]

C[C@@H]1O[C@@H](O[C@H]2[C@@H]3C=CO[C@@H](O[C@@H]4O[C@H](CO)[C@@H](O)[C@H](O)[C@H]4O)[C@@H]3[C@@]3(CO)O[C@@H]23)[C@H](O)[C@H](O)[C@H]1OC(=O)/C=C/c1ccc(O)cc1
inactive: Potency [1] | Potency [2] | Potency [3]

Source: PubChem BioAssay (NCATS)
